# Measured values from the supplement of paper PMC4166925.
# ± gives the standard deviation of the averaged measurements. Over roughly 33,000 sequences, “E-score (dimensionless, -0.5 to 0.5)” has its median near -0.046; the highest 2% begin near 0.36. What follows is part of a selection rich in the highest values, with near analogues and random picks from the rest.
# System: T1, SpTbr T-box DNA-binding domain (GST fusion)
# T1 sequence: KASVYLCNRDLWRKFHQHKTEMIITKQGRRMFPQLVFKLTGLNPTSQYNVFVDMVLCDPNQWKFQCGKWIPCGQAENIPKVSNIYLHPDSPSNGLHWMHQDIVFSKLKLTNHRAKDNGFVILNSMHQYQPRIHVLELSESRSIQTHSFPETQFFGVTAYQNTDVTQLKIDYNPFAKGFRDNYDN
# Test: PBM E-score of 8-mer (E-score (dimensionless, -0.5 to 0.5)); Tbr is Tbrain of the sea star Patiria miniata (Pm) or the sea urchin Strongylocentrotus purpuratus (Sp); higher = stronger binding preference
# Details: the construct has about 5 more residues each side
# Procedure, shortened: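 Primer extension turned Universal Agilent oligonucleotide arrays double-stranded. They were incubated with 200 nM protein in PBS (pH 7.5); the protein was a GST-fused Tbr T-box DNA-binding domain expressed in BL21 E. coli at 20 °C and purified on glutathione. Every ungapped 8-mer was scored from the scanned, quantified probe intensities, and the Universal PBM Analysis Suite gave each an enrichment E-score averaged over duplicate arrays.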
row,Sequence,PBM E-score of 8-mer
1,AATTGGGA,-0.0875 ± 0.07
2,GCTTTACA,0.0266 ± 0.031
3,TACAGCGA,-0.193 ± 0.038
4,AGGCGTGC,0.236 ± 0.052
5,CATCTGTA,-0.0572 ± 0.038
6,ACGATCAC,0.119 ± 0.031
7,ACAGTGTC,0.213 ± 0.0024
8,ATGTGTTA,0.444 ± 0.015
9,ACGTCGAC,0.0807 ± 0.016
10,AACACCCG,0.404 ± 0.01
11,GTGTGTGA,0.4221 ± 0.003
12,CATCGCAC,0.376 ± 0.019
13,ATGTGCCG,0.175 ± 0.032
14,GTCACCTA,0.392 ± 0.017
15,GTGACAAA,0.38303 ± 5.7e-05
16,AGCGAACA,0.078 ± 0.037
17,GTGCCAAC,0.4114 ± 0.0035
18,AAAAGTGG,0.118 ± 0.11
19,ACGCTTAA,0.11 ± 0.0092
20,CGGCGCTA,0.152 ± 0.019
21,AACACTGA,0.0941 ± 0.085
22,CCAATAAG,-0.199 ± 0.0037
23,CGTGTTGA,0.3014 ± 0.0019
24,CAAGGAAC,-0.142 ± 0.03
25,CAGCCAAC,0.106 ± 0.037
26,AGACCATG,-0.0594 ± 0.025
27,CCCGACAC,0.367 ± 0.017

row,Sequence,PBM E-score of 8-mer
1,AGTGTGAC,0.445 ± 0.011
2,GCCCCAAC,0.133 ± 0.059
3,AAACTGAG,-0.1 ± 0.018
4,CACACACA,0.3384 ± 0.00066
5,AGCCTCAC,0.178 ± 0.015
6,CTGACAAA,0.0345 ± 0.084
7,ACGCACCA,0.0513 ± 0.0069
8,AGACGTAC,-0.0414 ± 0.071
9,CGGTGACA,0.326 ± 0.026
10,GAGTTACC,0.144 ± 0.011
11,CACTTCAA,0.213 ± 0.013
12,CCGATAGG,0.00486 ± 0.048
13,ACGAGCTA,-0.118 ± 0.015
14,GGCAACAA,0.13 ± 0.019
15,GGTGTCGA,0.453 ± 0.015
16,AAACCTTA,-0.0223 ± 0.025
17,AGTCACAC,0.457 ± 0.0049
18,GTGATCAA,0.144 ± 0.022
19,CACACTCG,0.426 ± 0.019
20,CATCGCGC,0.259 ± 0.032
21,GTGAGAGA,0.339 ± 0.0054
22,CCCCTCCG,0.119 ± 0.066
23,AGGCGACC,0.012 ± 0.083
24,TCGTGACA,0.325 ± 0.0037
25,CAGTGCAG,-0.179 ± 0.024
26,ACTAGGCA,-0.204 ± 0.036
27,AGTGACAA,0.397 ± 0.014

row,Sequence,PBM E-score of 8-mer
1,CGAGTAGC,0.0635 ± 0.0055
2,GGGTGACA,0.4258 ± 0.0018
3,GATTCACA,0.392 ± 0.0093
4,AACACTCA,0.31 ± 0.0041
5,ACGCAAGA,-0.0517 ± 0.024
6,GTGCGATA,0.427 ± 0.0042
7,ACGCGCCA,0.201 ± 0.019
8,CTTCGCCC,-0.0235 ± 0.028
9,TATTCACA,0.423 ± 0.023
10,AACCTCCC,-0.0867 ± 0.0052
11,GGTAGCTA,-0.314 ± 0.032
12,GTATGGCA,0.0595 ± 0.0057
13,CTCGGGTC,-0.0239 ± 0.0073
14,CGCACCTC,0.453 ± 0.016
15,AGTGACAG,0.3301 ± 0.0022
16,CGGTGGCA,0.186 ± 0.053
17,CGACCATC,0.0183 ± 0.023
18,ACTTGACT,0.0832 ± 0.1
19,CCCACACA,0.199 ± 0.038
20,ACACCTAC,0.462 ± 0.0061
21,AATCTCAT,-0.0127 ± 0.017
22,CCGACAAC,0.159 ± 0.048
23,AGTTGACC,-0.106 ± 0.098
24,AAGCAAGG,-0.0863 ± 0.017
25,GGGCGAAC,-0.0364 ± 0.016
26,AACCTTGG,-0.0793 ± 0.032
27,AGTTGCGG,0.126 ± 0.029

row,Sequence,PBM E-score of 8-mer
1,CCGTGTTA,0.158 ± 0.029
2,GCACATCC,0.137 ± 0.0032
3,AGTTGACG,0.226 ± 0.0068
4,GTGATAAC,0.395 ± 0.0074
5,CGAGAGTA,0.0304 ± 0.018
6,CACCGCCG,0.151 ± 0.1
7,ACCACACG,0.26 ± 0.039
8,CGAACACC,0.321 ± 0.011
9,CTGTGTGA,0.341 ± 0.0081
10,GCTTGCTA,-0.156 ± 0.02
11,AGCGTCCC,-0.148 ± 0.0096
12,GGGTGAAA,-0.0551 ± 0.015
13,CCTCATAA,-0.0692 ± 0.021
14,TGCATTAA,0.022 ± 0.05
15,ATGCTCAC,0.277 ± 0.023
16,GCCAGCGA,0.164 ± 0.098
17,CACAATCC,0.0504 ± 0.056
18,CCGCCACA,0.157 ± 0.021
19,AAGCGTTG,0.192 ± 0.056
20,ATTGACAC,0.418 ± 0.0052
21,GTCGACAC,0.394 ± 0.018
22,CATTGTCG,0.038 ± 0.0095
23,AGAGTGAT,0.231 ± 0.039
24,GAAGTGTA,0.304 ± 0.0081
